In paper PMC12136788:
Residue numbers refer to the chain shown, from its start. Whole data set: some 5,800 sequences, median “enrichment r” near 0.68, cut for the highest 2% near 11. The full list was thinned out, with the highest values kept by preference.

T1: UNK ZnF1-6 (called full-length) (human, UniProt Q9C0B0 30-357)
T1 sequence: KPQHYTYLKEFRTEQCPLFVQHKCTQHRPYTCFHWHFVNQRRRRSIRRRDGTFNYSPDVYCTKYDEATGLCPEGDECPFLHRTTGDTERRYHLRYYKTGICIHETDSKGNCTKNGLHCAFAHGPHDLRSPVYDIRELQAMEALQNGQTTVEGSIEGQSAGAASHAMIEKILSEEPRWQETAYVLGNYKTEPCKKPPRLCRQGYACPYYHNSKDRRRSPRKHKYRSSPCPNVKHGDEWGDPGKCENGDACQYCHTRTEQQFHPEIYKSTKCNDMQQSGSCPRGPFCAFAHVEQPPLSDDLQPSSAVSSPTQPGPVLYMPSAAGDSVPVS

B1: chr2:27433287:27433389:+|CDS|ENSG00000115216|unk|FALSE|unique (ssRNA)
RNA: GGGAGUUCUACAGUCCGACGAUCUUCCAGCAUGUCGGAGGGGGAGUCCCAGACAGUACUUAGCAGUGGCUCAGACCCAAAGGUAGAAUCCUCAUCUUCAGCUCCUGGCCUGACAUCAGUGUCACCUCCUGUGACCUCCACAACCAACAGAGGAUUGAGCAUCA
B2: chr8:6811200:6812339:-|CDS|ENSG00000275591|control|control|control (ssRNA)
RNA: GGGAGUUCUACAGUCCGACGAUCAUGUAGAGGCUUCUGCCCCAGUGCAGGCUUCCCUGGAAGAACCCUCAGUAUCUCAGAGCUAGAGGAGCCGCUGGAGCCCAAAAGGGAGCUAAGUCACCAUGCAGCUGUUGGUGUGUGGGUCAACAGAGGAUUGAGCAUCA
B3: chr19:58083837:58084684:-|three_prime_utr|ENSG00000121413|control|control|control (ssRNA)
RNA: GGGAGUUCUACAGUCCGACGAUCGCUCGCAUCCGAGGGGAGCCGCCGGAUGUGGAAGAAGACUCGGCUUUCCUGCAGCCAUUUAGUGCCGCCCCAUGCUAGGUUAUUUGACAUUGUGCAGUGUAGAGUUGCCUUAAAGUGCGUCAACAGAGGAUUGAGCAUCA
B4: chr1:211748167:211748268:-|3pUTR|ENSG00000123684|msi1|FALSE|unique (ssRNA)
RNA: GGGAGUUCUACAGUCCGACGAUCGUACUGCAUCAGUGAGAUGAGUAGGGUUUUUGUUUGGGAUUGUAAGACUAUUAAGAUCCUAGUAAGUCAGUGGUAGUUUACUGUGAUGUGAGCAUUGUAGAUUCCCCCGUUGUCACUAAUCAACAGAGGAUUGAGCAUCA
B5: chr17:63354981:63355093:+|CDS|ENSG00000170921|unk|total|mutant (ssRNA)
RNA: GGGAGUUCUACAGUCCGACGAUCCAGUCAAGGGUCCUAUCUAUAUCUGAAACUUACAUUUGACCUCACCGAGAAAGGCUAUCCCGUGUUAAAGAGCUCCCGCUACAAAGCCGUUCCUGUUUCGCUCUCAGAGGUUUAUUUACUCAACAGAGGAUUGAGCAUCA
B6: chr11:72288215:72288316:-|3pUTR|ENSG00000162129|unk|FALSE|unique (ssRNA)
RNA: GGGAGUUCUACAGUCCGACGAUCACCCAGCUAAUUUUUUUUGUAUUUUUAGUAAAGACGGGGUUUCACCAUGUUUGCCAGGCUAGUCUCAAACUCCUGGUCUCAAGUGAUCCACCCACCUUGGCCUCCCAGAGUGCUGAGAUUCAACAGAGGAUUGAGCAUCA
B7: chr11:107429260:107429366:-|CDS|ENSG00000152404|unk|total|mutant (ssRNA)
RNA: GGGAGUUCUACAGUCCGACGAUCGAGGAAACCCACAUAUUCAGAUAAAGCACAAAAUUGUCAAGAAAGCCGAGAAUCAGACUCCGUAAAAUAUGGUAACAGUUCAAGGGACCGAUAUGCUACAACAGAUACUGCAAAAAACCGCAACAGAGGAUUGAGCAUCA
B8: chr11:69653362:69653473:+|3pUTR|ENSG00000110092|msi1_unk|FALSE|overlapping (ssRNA)
RNA: GGGAGUUCUACAGUCCGACGAUCACUGCCAUGUACUAGUUUUAGUUUUCUCUUAGAACAUUGUAUUACAGAUGCCUUUUUUGUAGUUUUUUUUUUUUUUAUGUGAUCAAUUUUGACUUAAUGUGAUUACUGCUCUAUUCCAAACAACAGAGGAUUGAGCAUCA
B9: chr19:9526975:9527076:-|3pUTR|ENSG00000130818|unk|FALSE|unique (ssRNA)
RNA: GGGAGUUCUACAGUCCGACGAUCCCUCUCAGACCUUCCAUCAUUACUAUAUUUCACUUUUAUGCCUAUAAACACACACAAAUUAGCAUAUGUAAUCUAAUACAUUGUAGCUAUUUUUCAGAAGUUAUCAGAUCAAUUAAGUAUCAACAGAGGAUUGAGCAUCA
B10: chr10:92030471:92030572:+|3pUTR|ENSG00000095564|unk|total|mutant (ssRNA)
RNA: GGGAGUUCUACAGUCCGACGAUCUAUUUUUUUAUUAACUAUUUAUUUGCCCGUUCCAUAAACCAGCUCUUUAACACCGCUUACCGUAAUUGAUAUUUUCUCCGAAUAAGUACAGAGCAAUAUAUCAUUAAAGGGCUAUGAAGGCAACAGAGGAUUGAGCAUCA
B11: chr7:115017934:115018035:+|3pUTR|ENSG00000135272|unk|FALSE|unique (ssRNA)
RNA: GGGAGUUCUACAGUCCGACGAUCUGAGAUGAAACGUAGUUUCUAGUUAUAUCAUUACUUAAAGGGCUUAAAAAGAAAAAACUUAGCAAACUUUUGAAUCUUUCUUUUAUUGCUAUUUACACAUACAUACACACAUACAAAACCCAACAGAGGAUUGAGCAUCA
B12: chr10:92030471:92030572:+|3pUTR|ENSG00000095564|unk|FALSE|unique (ssRNA)
RNA: B10 RNA with C50U, C51A, C76U, C77A, C83U, C84A, C101U, C102A
B13: ENSG00000136451:be:win_3351|3pUTR|ENSG00000136451|bound_else_gene|NA|bound_elsewhere_windowed (ssRNA)
RNA: GGGAGUUCUACAGUCCGACGAUCGAAGGCAACACAUUCCUACACUUUUAAUGUAUAUGUUUGUUAUAAUGUCCAUGUAAACAUGCCCUAUGUUUGUGCCUUUUAAUUAGUUUGUCUCAAUAAACAAAAUGUAGAGAAAAAUAUCAACAGAGGAUUGAGCAUCA
B14: chr17:44253117:44253371:-|CDS|ENSG00000004939|control|control|control (ssRNA)
RNA: GGGAGUUCUACAGUCCGACGAUCCAAACCUGAGCGCAAGAUGGUCAAGGGCUCCGGCUUCCACCUGGACCUGCUGCUGGUAGUAGGCAUGGGUGGGGUGGCCGCCCUCUUUGGGAUGCCCUGGCUCAGUGCCACCACCGUGCGCAACAGAGGAUUGAGCAUCA

Molecular target: T1, UNK ZnF1-6 (called full-length)
Test: nsRBNS (natural sequence RNA bind-n-seq); RBNS binding buffer (assumed for nsRBNS): 25 mM Tris pH 7.5, 150 mM KCl, 3 mM MgCl2, 0.01% Triton X-100, 500 ug/ml BSA, 20 U/ml SUPERase-In, 4 C; UNK is unkempt and MSI1 is Musashi-1; names of the RNAs are library labels; protein concentration not given here; high values mean tight binding

| Binder | binding signal |
| --- | --- |
| B1 | 0.848 enrichment R |
| B2 | 0.868 enrichment R |
| B3 | 0.832 enrichment R |
| B4 | 0.481 enrichment R |
| B5 | 0.664 enrichment R |
| B6 | 3.92 enrichment R |
| B7 | 0.603 enrichment R |
| B8 | 80.9 enrichment R |
| B9 | 4.62 enrichment R |
| B10 | 5.92 enrichment R |
| B11 | 5.81 enrichment R |
| B12 | 34.3 enrichment R |
| B13 | 2.53 enrichment R |
| B14 | 0.5 enrichment R |
